Redox H2O2 prof = compounds producing H2O2 with reducing agent – biochemical, NIH compound library profiling, artefact control for MLSCN library redox annotation, primary screen; 200,000 compounds, 0.03% hits; activation, % at 10 µM; DTT-dependent redox cycling H2O2, phenol red/HRP absorbance; 100% = 100 µM peroxide control, 0% = buffer;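 active = activation of at least 50% relative to the plate's high and low controls in the primary single-dose screen; inactive = activation below 50%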;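 note: compound incubated with DTT at 0.8 mM final as the reducing agent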
LYPLA1 inh = counter-screen for PME1 inhibitors: inhibitors of human LYPLA1 | O75608 | recombinant LYPLA1, FP-Rh probe fluorescence polarization | inhibition, % at 5.9 µM | 320,000 compounds, 0.16% hits | AID 2174;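 active = inhibition above the mean of all tested compounds plus 3 SD, set per campaign, cut at about 14% in these data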;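 note: inhibitors block serine hydrolase probe labeling of LYPLA1 so polarization falls; 0% = enzyme with DMSO and 100% = wells lacking LYPLA1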
Target sequence (O75608 whole entry, looked up): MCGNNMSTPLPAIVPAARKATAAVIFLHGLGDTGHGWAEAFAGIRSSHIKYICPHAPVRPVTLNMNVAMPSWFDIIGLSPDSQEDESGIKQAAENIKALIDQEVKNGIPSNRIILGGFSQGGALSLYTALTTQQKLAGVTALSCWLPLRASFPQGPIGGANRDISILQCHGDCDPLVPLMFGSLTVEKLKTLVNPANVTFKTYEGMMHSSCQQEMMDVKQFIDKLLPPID
p97 ATPase inh = blocks human p97 ATPase activity; inhibition, % at 8 µM; AID 1481; P55072; recombinant p97 ATPase, Kinase-Glo ATP luminescence, 3 h; 220,000 compounds, 0.42% hits; in the data active = inhibition above about 15%;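 note: 0% = DMSO vehicle and 100% = wells lacking enzyme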
LYPLA2 inh = counter-screen for PME1 inhibitors: inhibitors of human LYPLA2. O95372. recombinant LYPLA2, FP-Rh probe fluorescence polarization. inhibition, % at 5.9 µM. 320,000 compounds, 0.38% hits;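 active = inhibition above the screen-wide mean plus 3 SD, limit set per campaign, cut at about 26% in these data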;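 note: 0% = LYPLA2 with DMSO and 100% = wells lacking LYPLA2 enzyme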
Target sequence (O95372 whole entry, looked up): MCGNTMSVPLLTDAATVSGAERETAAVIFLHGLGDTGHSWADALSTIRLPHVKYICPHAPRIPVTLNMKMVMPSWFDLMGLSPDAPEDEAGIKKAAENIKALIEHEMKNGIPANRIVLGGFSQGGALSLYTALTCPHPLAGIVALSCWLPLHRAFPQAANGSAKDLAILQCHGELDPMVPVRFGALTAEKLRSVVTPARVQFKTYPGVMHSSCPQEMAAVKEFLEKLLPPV
LYPLA1 confirm = LYPLA1 (human) inhibition, confirmation counter-screen | shares compounds with LYPLA1 inh | recombinant LYPLA1, FP-Rh probe fluorescence polarization | inhibition, % at 5.9 µM | 480 compounds, 69% hits;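 active = mean inhibition across replicates above the hit cutoff set in the primary screen, cut at about 15% in these data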;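 note: loss of FP-Rh probe labeling of LYPLA1 seen as lower polarization; 0% = LYPLA1 with DMSO and 100% = wells lacking LYPLA1 enzyme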
LYPLA2 confirm = counter-screen for PME1 inhibitors: confirmation of human LYPLA2 inhibitors; recombinant LYPLA2, FP-Rh probe fluorescence polarization; inhibition, % at 5.9 µM; shares compounds with LYPLA2 inh; 1,100 compounds, 72% hits;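 active = mean inhibition across replicates above the hit cutoff set in the primary screen, cut at about 26% in these data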;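 note: blocked labeling of the enzyme by serine hydrolase FP-Rh probe lowers polarization; 0% = enzyme with DMSO and 100% = wells lacking LYPLA2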
LYPLA2 ABPP = blocks human acyl-protein thioesterase 2 in gel ABPP; shares compounds with LYPLA2 inh; rhLYPLA2 in mouse brain proteome, gel ABPP FP-Rh; inhibition, % at 20 µM; 150 compounds, 30% hits; AID 652029;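 active = inhibition of LYPLA2 enzyme probe labeling above about 50%, limit read from the data; inactive = inhibition below that limit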;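 note: loss of FP-Rh probe labeling of the LYPLA2 gel band measured as band density; 0% = DMSO only control band and 100% = blank gel background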
* = called active by the depositor. Only some compounds are listed: those with a hit (about 0.74% of all), similar ones and a draw of the others.

`CCCCCCN1C=CC(=C/C=C(\C#N)C(=O)OCC)C=C1` gave Redox H2O2 prof -7.8, LYPLA1 inh 25.4*, p97 ATPase inh -2.8, LYPLA2 inh 41.2*, LYPLA1 confirm 26.7* and LYPLA2 confirm 35.5*.
For CN1C(=O)CC(Nc2cccc3cccc(N)c23)C1=O (centres undefined) the results were Redox H2O2 prof -0.1, LYPLA1 inh -5.3, p97 ATPase inh 6.9 and LYPLA2 inh 1.8.
CCN(c1ccc(NC(=O)c2ccc(N3CCCC3=O)cc2)cc1)C(C)C was read as LYPLA1 inh 16.1*, LYPLA2 inh 0.0 and LYPLA1 confirm 16.9*.
For CCN1N=C(C)C=C(c2ccccc2)n2c1nc1ccccc12 the results were LYPLA1 inh -3.9, p97 ATPase inh 3.0 and LYPLA2 inh -4.7.
`CSc1ncccc1C(=O)NC(C)C1CC2CCC1C2` (centres undefined) gave Redox H2O2 prof -0.4, LYPLA1 inh 0.5, p97 ATPase inh 0.9 and LYPLA2 inh 0.3.
`CC1(C)CC(=O)C=C(NC2=CC3OC(c4ccccc4)OCC3OC2=O)C1` (centres undefined) gave Redox H2O2 prof -0.1, LYPLA1 inh -1.3, p97 ATPase inh 5.8 and LYPLA2 inh 1.5.
Screening Cc1cc(C)c2nc(NC(=O)c3cccc(S(=O)(=O)N4CCc5ccccc54)c3)sc2c1 returned Redox H2O2 prof 0.2, LYPLA1 inh -3.3, p97 ATPase inh 1.4 and LYPLA2 inh -11.1.
Cc1ccc([N+](=O)[O-])c(OCCCN2CCC(Cc3ccccc3)CC2)c1 was read as LYPLA1 inh 36.5*, LYPLA2 inh 27.0* and LYPLA1 confirm 52.1*.
Screening NC(=O)c1cc([N+](=O)[O-])ccc1NCC1CCCCC1 returned LYPLA1 inh 24.5*, LYPLA2 inh 42.7*, LYPLA1 confirm 30.6* and LYPLA2 confirm 37.3*.
Screening CC(C)CCN1C(=O)C2(OCCCO2)c2cc(Cl)ccc21 returned LYPLA1 inh 2.3 and LYPLA2 inh -0.7.
Screening O=C(/C=C/c1ccccc1)N1CCN(CCN2C(=O)c3cccc4cccc(c34)C2=O)CC1 returned Redox H2O2 prof -0.4, LYPLA1 inh 36.6*, p97 ATPase inh 2.4, LYPLA2 inh 63.6*, LYPLA1 confirm 35.0* and LYPLA2 confirm 58.7*.
C#CCOCCOCCOCCNc1nc(N2CCOCC2)nc(N2CCN(C(=O)CCCCCCCCCCNC(=O)[C@@H]([C@H](C)CC)n3cc(CCCCCN)nn3)CC2)n1 was read as LYPLA1 inh -1.7 and LYPLA2 inh 8.7.
COc1ccc(-n2nc(C(=O)NCC(=O)N3CCN(Cc4ccccc4)CC3)c3ccccc3c2=O)cc1OC was read as LYPLA1 inh 20.2*, LYPLA2 inh 37.6*, LYPLA1 confirm 45.0* and LYPLA2 confirm 63.6*.
Cc1ccc(OCC(=O)N2CCN(C(=O)CCC3CCCC3)CC2)cc1 was read as Redox H2O2 prof 1.2, LYPLA1 inh 61.3*, p97 ATPase inh -8.5, LYPLA2 inh 26.6*, LYPLA1 confirm 66.2* and LYPLA2 confirm 18.6.
`CC1C(=O)N2CCCc3cc(NC(=O)c4ccccc4C(F)(F)F)cc1c32` (centres undefined) gave LYPLA1 inh -1.8 and LYPLA2 inh -3.1.
`CCC(C)(C)C1CCc2[nH]nc(C(=O)NCCNC(=O)OC(C)(C)C)c2C1` (centres undefined) gave LYPLA1 inh -1.6 and LYPLA2 inh 3.0.
Screening Cc1nc2c(C(=O)NCCc3ccccc3Cl)c[nH]n2c(=O)c1Cl returned Redox H2O2 prof 0.1, LYPLA1 inh 17.6*, p97 ATPase inh 0.5, LYPLA2 inh 13.3 and LYPLA1 confirm 15.9*.
For CCOc1ccc(NC(=S)NC(=O)c2c(Br)cnn2C)c([N+](=O)[O-])c1 the results were Redox H2O2 prof -0.8, LYPLA1 inh 17.6*, p97 ATPase inh -4.1, LYPLA2 inh 20.6 and LYPLA1 confirm 59.2*.
Screening O=C(/C=C/c1ccc(Cl)cc1)N1CCN(c2ccc([N+](=O)[O-])c(N3CCOCC3)c2)CC1 returned Redox H2O2 prof 1.9, LYPLA1 inh 6.3, p97 ATPase inh -1.6 and LYPLA2 inh 6.1.
CCN(CC)S(=O)(=O)c1cccc(-c2nnc(SCCOc3ccccc3C)o2)c1 was read as Redox H2O2 prof -0.5, LYPLA1 inh 29.3*, p97 ATPase inh -9.4, LYPLA2 inh -8.1 and LYPLA1 confirm 34.3*.
`COc1cc2c(cc1OC)C(C)N(C(C)=O)CC2` (centres undefined) gave Redox H2O2 prof -0.3, LYPLA1 inh 0.6, p97 ATPase inh -0.6 and LYPLA2 inh 1.4.
Screening Cc1ccc(C2=NNC(=O)C(P(=O)(c3ccccc3)c3ccccc3)C2)cc1 (centres undefined) returned Redox H2O2 prof -1.4, LYPLA1 inh -2.0, p97 ATPase inh 3.9 and LYPLA2 inh 1.8.
For O=C(COc1ccc(Cl)cc1)N1CCN(c2ccc([N+](=O)[O-])c(N3CCOCC3)c2)CC1 the results were Redox H2O2 prof -0.1, LYPLA1 inh 67.8*, p97 ATPase inh 6.0, LYPLA2 inh 32.0*, LYPLA1 confirm 75.3* and LYPLA2 confirm 28.7*.
O=C(CCCc1ccccc1)N1CCN(c2ccc([N+](=O)[O-])cc2)CC1 was read as Redox H2O2 prof 0.8, LYPLA1 inh 32.9*, p97 ATPase inh -1.0, LYPLA2 inh 38.7*, LYPLA1 confirm 41.1* and LYPLA2 confirm 54.0*.
For CN1C(=O)NC(c2ccccc2[N+](=O)[O-])C2=C1CCCC2=O (centres undefined) the results were LYPLA1 inh 72.7*, LYPLA2 inh 94.1*, LYPLA1 confirm 28.2* and LYPLA2 confirm 73.8*.
Cc1ccc(NC(=O)CS(=O)CC(=O)Nc2ccccc2-c2ccc(C)o2)cc1 (centres undefined) was read as LYPLA1 inh 33.2*, LYPLA2 inh 41.4*, LYPLA1 confirm 0.2 and LYPLA2 confirm -4.6.
CCn1c(CSc2nnc(-c3ccncc3)n2C)nc2cc(C(=O)O)ccc21 was read as LYPLA1 inh 37.2*, p97 ATPase inh 14.3, LYPLA2 inh 40.8*, LYPLA1 confirm 40.6* and LYPLA2 confirm 36.2*.
`COc1ccc(N2CCN(C(=O)CNC(=O)c3nn(-c4ccc(OC)cc4)c(=O)c4ccccc34)CC2)cc1` gave LYPLA1 inh 21.8*, LYPLA2 inh 54.8*, LYPLA1 confirm 16.5*, LYPLA2 confirm 59.6* and LYPLA2 ABPP 43.0.
`Cc1cccnc1NC(=O)C1CCC1` gave LYPLA1 inh -0.3 and LYPLA2 inh -1.3.

Screens (PubChem)
